From ChEMBL document CHEMBL3433997, “St. Jude Leishmania screening dataset” (2016)

These molecules were tested against Glucose transporter (Leishmania mexicana) (UniProt O61059) (assay: ST_JUDE_LEISH: Cytotoxicity at 2uM final concentration against transgenic Leishmania Mexicana promastigotes LmGT2 that are glucose transport deficient and complemented with the L. Mexicana glucose transporter 2. Activity is measured by DNA content using SYBR green in vitro).
Assay type: functional

Q: `COc1ccc(NC(=O)Nc2cccc(-c3cccc(-c4nc5ccccc5[nH]4)c3)c2)cc1` was tested. Which inhibition did it give?
A: -1.98%

Q: Which inhibition does the source give for `CN(Cc1ccc(C#N)cc1)C1CCN(c2cc(NC(=O)c3cccc(F)c3)ccn2)CC1` here?
A: 0.96%

Q: With `CN(C)c1cccc2c1nc(-c1ccco1)n2CC1CCCN1` (stereo not given) as the molecule, how does the inhibition read?
A: -0.52%

Q: With `COc1ccc(S(=O)(=O)N(CC(=O)NN=C(C)c2cccs2)c2cc(C)cc(C)c2)cc1OC` as the molecule, how does the inhibition read?
A: -1.17%

Q: Which inhibition does the source give for `CCOc1cc(Br)c(C(C)NC(=O)c2cccc(OC)c2)cc1OCC` (stereo not given) here?
A: -0.19%

Q: For `CC(=O)Nc1ccc(CN(Cc2ccc(C)cc2)Cc2cccc(Oc3ccccc3)c2)cc1`, which inhibition is on record?
A: 2.62%

Q: How did the inhibition turn out when `O=C(/C=C/c1ccc(Cl)c(Cl)c1)N1CCC(CCCN2CCC(c3c[nH]c4ccccc34)CC2)CC1` was run?
A: -0.32%

Q: For `CN1CCN(CC(=O)Nc2cccc(-c3ccc(-c4nc5cc(F)ccc5[nH]4)s3)c2)CC1`, which inhibition is on record?
A: 5.89%

Q: How did the inhibition turn out when `COc1ccc(CNCc2ccc(-c3ccc(CNCCc4ccccc4)cn3)cc2)cn1` was run?
A: 1.46%

Q: Which inhibition does the source give for `Nc1nc(N)c2c(ccc3c2ncn3Cc2ccccc2)n1` here?
A: 10.5%

Q: `O=c1cc(NCCCNCc2[nH]c3cc(Cl)ccc3c2Cl)[nH]c2ccccc12` was tested. Which inhibition did it give?
A: 4.15%

Q: With `O=C(/C=C/c1ccc(Cl)c(Cl)c1)NCCCCCN1CCCC(CNC(=O)Nc2ccc(Oc3ccccc3)cc2)C1` (stereo not given) as the molecule, how does the inhibition read?
A: 0.61%

Q: With `Nc1c2c(nc3ccc(C(=O)Nc4cc(I)c(O)c(I)c4)cc13)CCCC2` as the molecule, how does the inhibition read?
A: 1.74%

Q: With `CC1(C)[C@H]2CC[C@@H](CNc3nc(NCCc4c[nH]cn4)nc(Nc4ccc(Oc5ccccc5)cc4)n3)[C@@H]1C2` as the molecule, how does the inhibition read?
A: -1.61%

Q: For `OC1(c2ccc(Br)cc2)CCN(C2CCN(Cc3ccccc3)CC2)CC1`, which inhibition is on record?
A: 3.71%

Q: Which inhibition does the source give for `CC(C)c1cc(N)c2cc(NC(=O)COCC(=O)Nc3ccc4nc(C(C)C)cc(N)c4c3)ccc2n1` here?
A: 5.02%

Q: Which inhibition does the source give for `CCCCCCN1CCCN(Cc2cccc(NC(=O)c3cc4ccccc4s3)c2)CC1` here?
A: 0.46%

Q: `C[C@@H](NC(=O)c1nn(-c2ccc(Cl)cc2)c(=O)c2ccccc12)C(C)(C)C` was tested. Which inhibition did it give?
A: 0.85%

Q: `CC(=O)Nc1ccc(C(=O)NC2CCN(c3ccnc4cc(Cl)ccc34)CC2)cc1` was tested. Which inhibition did it give?
A: 1.09%

Q: How did the inhibition turn out when `Cc1[nH]c(C)c(-c2csc3ccccc23)c(=O)c1Cl` was run?
A: 3.61%

Q: Which inhibition does the source give for `Cc1ccc(NC(=O)c2ccc(Cl)cc2)cc1-c1ccc(C(=O)Nc2ccncc2)cc1` here?
A: 0.29%

Q: With `CCc1cc(Br)c(CNCCCNc2cc(=O)c3ccccc3[nH]2)s1` as the molecule, how does the inhibition read?
A: -2.7%

Q: How did the inhibition turn out when `Nc1nc(N)c2c(ccc3c2ccn3CCCC(F)(F)F)n1` was run?
A: 8.28%

Q: For `Cc1[nH]c(C)c(-c2cccc(-c3ccc(OC(F)(F)F)cc3)c2)c(=O)c1Br`, which inhibition is on record?
A: -1.64%

Q: Which inhibition does the source give for `O=C(Nc1ccc(C(F)(F)F)cc1)c1ccc(S(=O)(=O)NCC2CCCN(CC3CCCCC3)C2)cc1` (stereo not given) here?
A: 1.65%

Q: How did the inhibition turn out when `N#Cc1ccc(-c2ccc(C(=O)NCCCCN3CCC(c4ccncc4)CC3)cc2)cc1` was run?
A: 2.75%

Q: For `N=C(N)Nc1nc(-c2ccc(NC(=N)N3CCC[C@H]3CN3CCCC3)cc2)cs1`, which inhibition is on record?
A: -0.7%

Q: For `CN(CCN)Cc1cccc(-c2cccc(-c3nc4cc(F)ccc4[nH]3)c2)c1`, which inhibition is on record?
A: -1.76%

Q: Which inhibition does the source give for `COC(=O)c1sc(-c2ccc(Cl)cc2)cc1N(CCCN1CCC(N2CCCCC2)CC1)S(=O)(=O)c1ccc(C)cc1` here?
A: 9.1%

Q: How did the inhibition turn out when `CC(=O)OC[C@H]1O[C@@H](C#Cc2ccccc2)[C@H](OC(C)=O)[C@@H](OC(C)=O)[C@@H]1OC(C)=O` was run?
A: 0.66%

Q: For `CCOc1cc(O)c(-c2nc(N)ncc2-c2ccc3c(c2)OCCO3)cc1CC`, which inhibition is on record?
A: 4.66%

Q: With `CCOc1cc(Cc2cnc(N)nc2N)cc(OC)c1OC` as the molecule, how does the inhibition read?
A: -0.04%

Q: How did the inhibition turn out when `COc1ccc(NS(=O)(=O)c2ccccc2Br)cc1N1CCN(C)CC1` was run?
A: 3.86%

Q: For `COc1ccc2ncc(F)c(CCN3CCC(NCc4ccc5c(c4)CCO5)CC3)c2n1`, which inhibition is on record?
A: 20.6%

Q: For `CCC(CO)NCC(O)Cn1c2ccc(Br)cc2c2cc(Br)ccc21` (stereo not given), which inhibition is on record?
A: -1.57%

Q: Which inhibition does the source give for `CCN(CC)C(=S)N/N=C1/C(=O)Nc2c(C)cccc21` here?
A: 1.52%

Q: `O=C(Nc1ccc(-c2nc3ccccc3[nH]2)cc1)c1ccc(N2CCCC2)c([N+](=O)[O-])c1` was tested. Which inhibition did it give?
A: 1.2%

Q: With `COc1ccc(Cn2ccc3c4c(N)nc(N)nc4ccc32)cc1` as the molecule, how does the inhibition read?
A: 90.1%

Q: For `Cc1[nH]c(C)c(-c2ccc(-c3ccccc3)nc2)c(=O)c1Br`, which inhibition is on record?
A: 0.2%

Q: How did the inhibition turn out when `N#Cc1ccc(CCNc2nccc(-c3cccc(CN4CCNCC4)c3)n2)cc1` was run?
A: 6.7%
